In assay [1] the target is Insulin receptor (Homo sapiens) (UniProt P06213). The following applies: at 10 µM.
For assay [2] the target is unchanged. The following applies: at 1 µM.
Assay [3] has the same target. The conditions noted are these: at 10 µM. The source holds these as a separate data set.
Assay [4] has as its target Interleukin-1 receptor-associated kinase 1 (Homo sapiens) (UniProt P51617). The following applies: at 1 µM.
Assay [5] shares this target. The conditions noted are these: at 10 µM.
Assay [6] concerns the target T1, Interleukin-1 receptor-associated kinase 4 (Homo sapiens) (UniProt Q9NWZ3).
T1 sequence (whole entry): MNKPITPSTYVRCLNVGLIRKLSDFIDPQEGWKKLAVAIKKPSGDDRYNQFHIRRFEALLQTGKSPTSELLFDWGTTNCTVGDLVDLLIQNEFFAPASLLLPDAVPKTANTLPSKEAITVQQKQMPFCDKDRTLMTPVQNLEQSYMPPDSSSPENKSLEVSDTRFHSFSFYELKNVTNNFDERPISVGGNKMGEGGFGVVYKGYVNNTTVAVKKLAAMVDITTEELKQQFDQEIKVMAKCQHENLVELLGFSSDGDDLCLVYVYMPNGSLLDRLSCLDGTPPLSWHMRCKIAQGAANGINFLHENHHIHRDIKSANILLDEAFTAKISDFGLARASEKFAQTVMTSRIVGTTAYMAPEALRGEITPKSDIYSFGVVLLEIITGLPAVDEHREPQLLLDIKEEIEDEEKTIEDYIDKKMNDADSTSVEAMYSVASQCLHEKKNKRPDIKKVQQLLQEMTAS
The conditions noted are these: at 1 µM.

Assay [7] deals with T1, Interleukin-1 receptor-associated kinase 4 (Homo sapiens). The following applies: at 10 µM.
Assay [8] concerns the target Insulin receptor-related protein (Homo sapiens) (UniProt P14616). The conditions noted are these: at 1 µM.
Assay [9] has the same target. The following applies: at 10 µM.
For assay [10], the target named is T2, Tyrosine-protein kinase ITK/TSK (Homo sapiens) (UniProt Q08881).
T2 sequence (whole entry): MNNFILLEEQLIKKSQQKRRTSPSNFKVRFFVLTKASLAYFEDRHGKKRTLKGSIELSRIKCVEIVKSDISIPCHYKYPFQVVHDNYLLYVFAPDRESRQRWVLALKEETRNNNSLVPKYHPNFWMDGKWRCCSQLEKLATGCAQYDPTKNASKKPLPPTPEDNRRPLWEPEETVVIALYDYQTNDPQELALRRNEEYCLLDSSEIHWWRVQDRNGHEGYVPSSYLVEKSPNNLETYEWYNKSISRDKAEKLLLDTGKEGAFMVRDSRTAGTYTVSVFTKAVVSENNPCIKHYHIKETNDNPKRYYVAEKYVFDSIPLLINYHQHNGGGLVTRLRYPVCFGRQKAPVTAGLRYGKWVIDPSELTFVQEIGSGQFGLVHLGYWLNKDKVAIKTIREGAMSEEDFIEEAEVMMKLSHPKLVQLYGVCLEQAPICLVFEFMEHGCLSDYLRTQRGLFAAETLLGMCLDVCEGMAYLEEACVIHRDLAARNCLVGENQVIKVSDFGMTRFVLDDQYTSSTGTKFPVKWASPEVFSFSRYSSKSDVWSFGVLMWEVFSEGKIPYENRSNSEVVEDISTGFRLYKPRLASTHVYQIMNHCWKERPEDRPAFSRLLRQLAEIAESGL
The following applies: at 1 µM.

In assay [11] the target is T2, Tyrosine-protein kinase ITK/TSK (Homo sapiens). The following applies: at 10 µM.
Assay [12] addresses Tyrosine-protein kinase JAK2 (Homo sapiens) (UniProt O60674). The conditions noted are these: at 1 µM.
Assay [13] has the same target. The following applies: at 10 µM.
Assay [14] deals with T3, Tyrosine-protein kinase JAK3 (Homo sapiens) (UniProt P52333).
T3 sequence (whole entry): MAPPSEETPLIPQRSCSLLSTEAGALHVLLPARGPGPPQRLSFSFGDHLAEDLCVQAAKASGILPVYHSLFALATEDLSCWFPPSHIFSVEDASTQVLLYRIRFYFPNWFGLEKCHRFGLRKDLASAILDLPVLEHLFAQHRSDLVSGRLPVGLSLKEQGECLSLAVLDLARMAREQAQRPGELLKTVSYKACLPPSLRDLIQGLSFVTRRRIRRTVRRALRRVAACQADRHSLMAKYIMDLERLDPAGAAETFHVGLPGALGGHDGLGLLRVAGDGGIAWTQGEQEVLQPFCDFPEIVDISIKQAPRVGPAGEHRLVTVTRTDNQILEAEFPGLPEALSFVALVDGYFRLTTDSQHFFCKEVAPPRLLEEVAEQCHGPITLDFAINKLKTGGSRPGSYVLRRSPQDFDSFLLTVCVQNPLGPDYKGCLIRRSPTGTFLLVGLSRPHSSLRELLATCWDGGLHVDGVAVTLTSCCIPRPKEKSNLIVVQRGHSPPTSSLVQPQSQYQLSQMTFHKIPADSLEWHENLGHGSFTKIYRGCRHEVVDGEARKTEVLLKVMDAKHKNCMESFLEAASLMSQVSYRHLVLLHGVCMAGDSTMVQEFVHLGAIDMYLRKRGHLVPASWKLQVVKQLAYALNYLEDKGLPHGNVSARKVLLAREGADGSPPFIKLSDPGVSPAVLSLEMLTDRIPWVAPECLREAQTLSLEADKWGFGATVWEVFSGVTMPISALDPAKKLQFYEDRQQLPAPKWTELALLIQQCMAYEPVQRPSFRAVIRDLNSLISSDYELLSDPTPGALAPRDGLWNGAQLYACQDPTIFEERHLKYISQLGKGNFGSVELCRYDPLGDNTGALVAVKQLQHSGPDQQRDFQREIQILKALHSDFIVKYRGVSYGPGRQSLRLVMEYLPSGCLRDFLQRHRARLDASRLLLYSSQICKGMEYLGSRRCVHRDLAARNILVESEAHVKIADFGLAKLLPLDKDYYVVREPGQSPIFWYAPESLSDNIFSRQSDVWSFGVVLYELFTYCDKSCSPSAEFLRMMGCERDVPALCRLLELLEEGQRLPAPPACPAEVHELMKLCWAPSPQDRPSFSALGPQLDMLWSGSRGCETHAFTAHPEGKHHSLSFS
The following applies: at 1 µM.

Assay [15] deals with T3, Tyrosine-protein kinase JAK3 (Homo sapiens). The conditions noted are these: at 10 µM.
Assay [16] addresses Mitogen-activated protein kinase 8 (Homo sapiens) (UniProt P45983). The following applies: at 1 µM.
For assay [17] the target is unchanged. The following applies: at 10 µM.
In assay [18] the target is Mitogen-activated protein kinase 9 (Homo sapiens) (UniProt P45984). The following applies: at 1 µM.
Mitogen-activated protein kinase 9 (Homo sapiens), sequence (P45984 whole entry, looked up): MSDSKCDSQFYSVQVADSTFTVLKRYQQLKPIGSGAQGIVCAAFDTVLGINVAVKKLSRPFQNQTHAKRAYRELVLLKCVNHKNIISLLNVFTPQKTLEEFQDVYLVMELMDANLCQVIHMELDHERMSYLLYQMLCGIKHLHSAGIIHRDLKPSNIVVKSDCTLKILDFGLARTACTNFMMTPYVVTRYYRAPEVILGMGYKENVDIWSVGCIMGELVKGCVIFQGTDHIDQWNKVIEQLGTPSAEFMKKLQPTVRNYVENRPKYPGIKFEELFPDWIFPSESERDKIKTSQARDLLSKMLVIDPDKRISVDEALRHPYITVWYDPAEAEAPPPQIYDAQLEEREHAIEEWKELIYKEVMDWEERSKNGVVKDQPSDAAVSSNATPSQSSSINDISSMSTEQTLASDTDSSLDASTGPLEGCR
Assay [19] has the same target. The conditions noted are these: at 10 µM.
The target of assay [20] is Mitogen-activated protein kinase 10 (Homo sapiens) (UniProt P53779). The conditions noted are these: at 1 µM.
Mitogen-activated protein kinase 10 (Homo sapiens), sequence (P53779 whole entry): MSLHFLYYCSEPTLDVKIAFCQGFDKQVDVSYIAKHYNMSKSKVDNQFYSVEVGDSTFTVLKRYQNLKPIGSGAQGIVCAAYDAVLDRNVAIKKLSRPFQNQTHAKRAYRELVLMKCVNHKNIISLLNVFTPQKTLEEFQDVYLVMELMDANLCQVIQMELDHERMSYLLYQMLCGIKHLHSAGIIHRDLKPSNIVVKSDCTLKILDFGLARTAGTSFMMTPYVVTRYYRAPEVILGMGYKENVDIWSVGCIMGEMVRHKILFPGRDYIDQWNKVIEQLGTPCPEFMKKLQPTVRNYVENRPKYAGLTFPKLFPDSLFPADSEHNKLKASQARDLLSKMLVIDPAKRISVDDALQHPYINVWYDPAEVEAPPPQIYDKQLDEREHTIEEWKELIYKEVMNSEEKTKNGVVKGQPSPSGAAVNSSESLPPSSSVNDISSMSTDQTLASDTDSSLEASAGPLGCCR

Interleukin-1 receptor-associated kinase 1 (Homo sapiens), sequence (P51617 whole entry, looked up): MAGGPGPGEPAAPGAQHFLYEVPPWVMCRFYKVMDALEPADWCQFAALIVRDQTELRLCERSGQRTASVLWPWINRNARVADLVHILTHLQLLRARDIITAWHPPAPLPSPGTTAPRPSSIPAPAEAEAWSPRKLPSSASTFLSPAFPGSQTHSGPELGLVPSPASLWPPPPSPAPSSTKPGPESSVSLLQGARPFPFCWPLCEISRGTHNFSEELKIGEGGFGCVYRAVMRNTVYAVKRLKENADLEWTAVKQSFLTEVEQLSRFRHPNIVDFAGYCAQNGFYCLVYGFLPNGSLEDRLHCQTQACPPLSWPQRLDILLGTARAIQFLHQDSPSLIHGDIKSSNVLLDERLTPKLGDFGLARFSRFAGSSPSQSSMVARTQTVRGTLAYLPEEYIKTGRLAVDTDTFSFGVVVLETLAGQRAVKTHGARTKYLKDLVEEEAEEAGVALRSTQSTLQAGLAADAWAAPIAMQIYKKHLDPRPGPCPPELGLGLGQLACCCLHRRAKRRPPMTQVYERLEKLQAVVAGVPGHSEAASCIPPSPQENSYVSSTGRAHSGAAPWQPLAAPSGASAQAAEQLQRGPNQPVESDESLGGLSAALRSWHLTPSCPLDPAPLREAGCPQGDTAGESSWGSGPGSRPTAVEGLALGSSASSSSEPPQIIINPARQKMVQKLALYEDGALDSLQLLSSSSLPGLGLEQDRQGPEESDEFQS
Insulin receptor-related protein (Homo sapiens), sequence (P14616 27-742 limits assumed): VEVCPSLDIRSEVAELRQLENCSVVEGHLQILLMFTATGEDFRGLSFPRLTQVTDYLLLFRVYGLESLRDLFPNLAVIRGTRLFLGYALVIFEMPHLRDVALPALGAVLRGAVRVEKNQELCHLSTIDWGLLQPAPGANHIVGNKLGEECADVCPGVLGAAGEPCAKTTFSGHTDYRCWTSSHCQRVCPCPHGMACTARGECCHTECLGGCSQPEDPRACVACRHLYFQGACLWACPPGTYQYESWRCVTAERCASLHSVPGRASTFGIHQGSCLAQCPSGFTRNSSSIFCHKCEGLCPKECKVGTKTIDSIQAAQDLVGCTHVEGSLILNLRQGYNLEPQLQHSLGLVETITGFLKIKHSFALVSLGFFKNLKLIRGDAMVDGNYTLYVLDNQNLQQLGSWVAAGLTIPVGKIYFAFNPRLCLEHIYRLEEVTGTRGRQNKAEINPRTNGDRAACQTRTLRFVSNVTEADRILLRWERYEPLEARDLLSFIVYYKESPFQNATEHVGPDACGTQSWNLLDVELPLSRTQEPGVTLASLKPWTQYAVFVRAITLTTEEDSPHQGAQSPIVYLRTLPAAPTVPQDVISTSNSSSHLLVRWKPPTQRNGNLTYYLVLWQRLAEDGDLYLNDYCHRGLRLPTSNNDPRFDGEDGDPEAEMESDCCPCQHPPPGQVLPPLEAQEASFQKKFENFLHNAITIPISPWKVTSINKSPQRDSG
Insulin receptor-related protein (Homo sapiens), sequence (P14616 747-1297 limits assumed): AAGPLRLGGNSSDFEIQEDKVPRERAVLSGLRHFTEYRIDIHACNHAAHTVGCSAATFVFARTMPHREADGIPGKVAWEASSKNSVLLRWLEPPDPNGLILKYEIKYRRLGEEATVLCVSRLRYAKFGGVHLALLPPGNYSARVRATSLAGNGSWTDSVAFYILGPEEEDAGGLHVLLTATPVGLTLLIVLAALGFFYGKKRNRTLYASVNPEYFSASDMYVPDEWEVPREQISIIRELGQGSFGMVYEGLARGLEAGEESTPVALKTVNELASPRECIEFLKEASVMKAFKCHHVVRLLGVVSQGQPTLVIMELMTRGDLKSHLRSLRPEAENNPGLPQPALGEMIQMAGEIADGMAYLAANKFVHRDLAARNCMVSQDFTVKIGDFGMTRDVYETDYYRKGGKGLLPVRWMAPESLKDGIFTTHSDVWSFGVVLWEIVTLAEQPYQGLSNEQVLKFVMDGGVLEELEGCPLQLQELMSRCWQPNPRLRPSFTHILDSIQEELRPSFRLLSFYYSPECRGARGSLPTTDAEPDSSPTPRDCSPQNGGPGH
Mitogen-activated protein kinase 8 (Homo sapiens), sequence (P45983 whole entry): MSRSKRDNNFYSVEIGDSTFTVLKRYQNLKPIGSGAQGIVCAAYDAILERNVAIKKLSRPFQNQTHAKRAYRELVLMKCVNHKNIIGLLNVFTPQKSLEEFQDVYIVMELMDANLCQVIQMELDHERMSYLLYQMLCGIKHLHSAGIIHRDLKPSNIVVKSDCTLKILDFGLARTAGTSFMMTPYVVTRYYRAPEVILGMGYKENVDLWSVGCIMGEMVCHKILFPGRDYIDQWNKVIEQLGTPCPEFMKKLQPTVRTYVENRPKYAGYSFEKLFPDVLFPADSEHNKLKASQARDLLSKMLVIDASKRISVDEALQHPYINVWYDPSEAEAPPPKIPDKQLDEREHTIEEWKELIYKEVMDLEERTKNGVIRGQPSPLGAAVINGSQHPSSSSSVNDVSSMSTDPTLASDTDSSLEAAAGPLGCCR
Tyrosine-protein kinase JAK2 (Homo sapiens), sequence (O60674 whole entry): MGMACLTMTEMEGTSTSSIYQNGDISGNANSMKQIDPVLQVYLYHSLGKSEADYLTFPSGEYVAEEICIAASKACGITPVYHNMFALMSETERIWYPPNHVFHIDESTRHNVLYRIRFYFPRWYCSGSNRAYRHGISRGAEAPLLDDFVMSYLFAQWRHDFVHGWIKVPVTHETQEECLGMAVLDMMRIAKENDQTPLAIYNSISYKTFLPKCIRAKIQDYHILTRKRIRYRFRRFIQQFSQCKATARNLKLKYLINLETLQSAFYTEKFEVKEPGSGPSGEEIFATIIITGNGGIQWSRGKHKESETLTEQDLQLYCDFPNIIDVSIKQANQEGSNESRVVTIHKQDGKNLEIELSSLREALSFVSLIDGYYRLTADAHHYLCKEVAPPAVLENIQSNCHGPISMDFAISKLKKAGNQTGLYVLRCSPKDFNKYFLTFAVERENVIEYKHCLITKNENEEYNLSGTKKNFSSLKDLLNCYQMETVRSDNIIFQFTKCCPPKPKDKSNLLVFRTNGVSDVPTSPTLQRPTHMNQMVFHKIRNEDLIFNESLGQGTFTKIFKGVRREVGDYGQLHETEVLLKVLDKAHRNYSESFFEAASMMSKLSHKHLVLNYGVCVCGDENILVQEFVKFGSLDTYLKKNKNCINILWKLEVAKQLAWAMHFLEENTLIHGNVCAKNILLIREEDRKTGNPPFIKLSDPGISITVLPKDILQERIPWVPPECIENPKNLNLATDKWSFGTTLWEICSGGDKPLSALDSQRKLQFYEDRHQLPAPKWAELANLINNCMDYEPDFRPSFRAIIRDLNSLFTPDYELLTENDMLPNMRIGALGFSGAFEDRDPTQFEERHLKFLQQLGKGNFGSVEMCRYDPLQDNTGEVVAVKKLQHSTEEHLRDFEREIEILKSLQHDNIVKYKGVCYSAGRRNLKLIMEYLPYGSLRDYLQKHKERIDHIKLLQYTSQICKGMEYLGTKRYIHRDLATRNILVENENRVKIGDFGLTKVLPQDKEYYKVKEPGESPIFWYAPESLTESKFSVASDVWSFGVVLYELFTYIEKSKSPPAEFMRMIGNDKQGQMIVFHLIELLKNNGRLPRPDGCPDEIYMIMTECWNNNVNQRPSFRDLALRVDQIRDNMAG

With `COc1cc2ncnc(Nc3ccc(O)c(Br)c3)c2cc1OC`, the residual activity was determined as 76% in assay [1]; 95% in assay [2]; 91% in [3]; 40% in assay [4]; 10% in assay [5]; 44% in [6]. In addition, the residual activity in [7] worked out at 17%; in assay [8], 102%; in assay [9], 75%; in [10] it was 89%; in assay [11], 71%; in assay [12] it was 102%. Besides, the residual activity in assay [13] was found to be 55%; in assay [14] it was 93%; in assay [15], 57%; in assay [16] it was 96%; in assay [17] it was 54%; in [18] it was 99%. The figures for the residual activity in assay [19] and in assay [20] were 78% and 51%, respectively.

In the case of `CO[C@H]1C[C@@H]2CC[C@@H](C)[C@@](O)(O2)C(=O)C(=O)N2CCCC[C@H]2C(=O)O[C@H]([C@H](C)C[C@@H]2CC[C@@H](O)[C@H](OC)C2)CC(=O)[C@H](C)/C=C(\C)[C@@H](O)[C@@H](OC)C(=O)[C@H](C)C[C@H](C)/C=C/C=C/C=C/1C`, the residual activity in [1] was 89%; in assay [2] it was 92%; in [3], 101%; in [4] it was 74%; in assay [5], 71%; in assay [6], 107%. The residual activity in assay [7] was found to be 154%; in assay [8] it was 126%; in [9] it was 99%; in assay [10] it was 101%; in assay [11] it was 113%; in assay [12] it was 101%. In addition, the residual activity in assay [13] worked out at 160%; in [14], 103%; in [15], 124%; in assay [16] it was 107%; in assay [17], 90%; in assay [18], 111%. Also, the residual activity in [19] was found to be 96%; in assay [20], 108%.

Consider `Nc1n[nH]c2nnc(-c3c(-c4ccccc4)nn4ccccc34)cc12`, for which the residual activity in assay [1] amounted to 25%; in assay [2], 89%; in [3] it was 44%; in [4] it was 95%; in assay [5] it was 104%; in [6], 66%. Besides, the residual activity in assay [7] worked out at 64%; in assay [8], 88%; in assay [9], 23%; in assay [10] it was 96%; in assay [11], 88%; in assay [12], 95%. In addition, the residual activity in assay [13] stood at 99%; in assay [14] it was 103%; in assay [15], 92%; in assay [16], 99%; in [17] it was 71%; in assay [18], 55%. The results for the residual activity in assay [19] and in assay [20] were 9% and 19%, respectively.

With `Nc1ccc2ncnc(NCCc3ccc(Oc4ccccc4)cc3)c2c1`, the residual activity in assay [1] worked out at 35%; in assay [2] it was 101%; in assay [3], 92%; in [4], 100%; in assay [5] it was 101%; in assay [6], 88%. Moreover, the residual activity in [7] is 58%; in assay [8] it was 101%; in assay [9], 108%; in assay [10] it was 80%; in assay [11] it was 94%; in assay [12], 107%. Further, the residual activity was 149% in assay [13]; 97% in [14]; 124% in assay [15]; 88% in assay [16]; 101% in assay [17]; 93% in assay [18]. In addition, the values for the residual activity in assay [19] and in assay [20] were 105% and 97%, respectively.

Consider `CC(C)n1cnc2c(NCc3ccccc3)nc(NCCCO)nc21`, for which the residual activity in [1] was determined as 70%; in assay [2] it was 99%; in assay [3], 75%; in [4], 105%; in assay [5], 106%; in [6] it was 93%. The residual activity in [7] was 76%; in [8] it was 106%; in assay [9], 84%; in assay [10] it was 105%; in [11], 96%; in [12], 101%. The residual activity was 103% in [13]; 111% in assay [14]; 108% in [15]; 104% in assay [16]; 95% in [17]; 98% in [18]. For the same compound, the figures for the residual activity in assay [19] and in assay [20] were 99% and 57%, respectively.

In the case of `Ic1cccc(CSc2nnc(-c3ccncc3)o2)c1`, the residual activity in assay [1] was 82%; in assay [2], 95%; in assay [3], 92%; in assay [4] it was 91%; in assay [5], 94%; in [6] it was 55%. Moreover, the residual activity in [7] amounted to 41%; in assay [8] it was 112%; in assay [9], 101%; in assay [10], 93%; in assay [11] it was 95%; in assay [12], 86%. Moreover, the residual activity in [13] is 104%; in assay [14] it was 102%; in assay [15], 89%; in assay [16], 93%; in assay [17], 84%; in [18], 90%. Also, the residual activity in assay [19] came to 96%; in assay [20], 73%.
